# TDP1 cell CPT: growth inhibition of DT40 Tdp1-/-;hTDP1 cells with camptothecin (screen for TDP1 inhibitors); chicken DT40 Tdp1-/-;hTDP1 cells + 20 nM CPT, ATP luminescence, 48 h; Potency, µM (titrated, usually from 46.2 µM), for inactives: top-dose activity change, negative = growth inhibition, most hits filed as inhibitors; actives 12% (n = 420,000); AID 686979; note: potency is the fitted concentration of half-maximal effect; nearly all actives have a fitted effect of over 55% in size
#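 Cell growth measured by CellTiter-Glo luminescence after a minimum 48 h, 37 C compound exposure with 20 nM CPT in Tdp1-knockout DT40 cells stably expressing hTDP1, seeded 400/well; qHTS titration format.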
# IL-1B inflam inh: inhibitors of inflammasome signaling (IL-1 beta secretion); THP-1 LPS/ATP IL-1B secretion, AlphaLISA, 16 h; stronger effect = lower value; actives 4.7% (n = 360,000); activity change, % at 57.5 µM; in the data active = activity change below about -50%; inconclusive = mostly about -30% to -49%
#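 Secreted IL-1B measured by AlphaLISA bead assay after 16 h compound exposure of THP-1 cells; compounds (final up to 57.5 uM) added 1 h before LPS (250 ng/mL) and ATP (1.25 mM) stimulation; lower signal means less secretion.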
# ELG1 repair inh: ELG1-dependent DNA repair inhibition. HEK293T ELG1-luciferase reporter, luminescence, 16 h; DNA damage induced by 5-fluorouridine. Potency, µM (series often up to 46.1 µM), for the others: at the highest dose activity change, negative = inhibition, most hits filed as inhibitors. actives 2.3% (n = 330,000). AID 504467; note: potency is the fitted concentration of half-maximal effect; nearly all actives have a fitted effect of over 55% in size
#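 5-Fluorouridine DNA damage + compound/DMSO, 2,000 cells/well, 16 h, 37 °C/5% CO2. ONE-Glo, 30 min RT, luminescence. Readout = decrease in reporter signal.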
# HT1080-NT tox: kills 2HG-producing HT-1080-NT fibrosarcoma cells. Potency, µM (doses to about 46.1 µM), inactives show at the top dose activity, negative = less viability, usual class: cytotoxic. HT-1080-NT fibrosarcoma viability, CellTiter-Glo ATP luminescence, 48 h. actives 1.6% (n = 360,000);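 note: NT is the 2HG producing partner of a matched IDH1 knockdown line; potency is the fitted concentration of half-maximal effect; 0% = DMSO-treated cells and -100% = media-only wells without cells; nearly all actives have a fitted effect of over 55% in size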
#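 HT-1080-NT; 750 cells/well; 5% FBS RPMI; 48 h compound, 37 degrees C; CellTiter-Glo luminescence; curve fitting and curve-class assignment.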
# HT1080 IDH1KD tx: toxicity to HT-1080 IDH1 knockdown cells (counter line); HT-1080 IDH1 knockdown viability, ATP luminescence, 48 h; Potency, µM (top dose mostly 46.1 µM), inactives show at the top dose activity, negative = toxicity, actives largely listed as cytotoxic; actives 2% (n = 360,000); AID 686971;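 note: potency is the fitted concentration of half-maximal effect; 0% = DMSO wells and -100% = cell-free medium wells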
#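 Knockdown cells (IDH1KD HT-1080) received compounds 2 h after plating at 750 cells/well and were kept 48 h at 37 °C in 5% FBS RPMI. A CellTiter-Glo luminescence read gave % activity for curve fitting.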
# TDP1 cell noCPT: qHTS for Inhibitors of human tyrosyl-DNA phosphodiesterase 1 (TDP1): qHTS in cells in absence of CPT; DT40 Tdp1-/- hTDP1 cells, no CPT, ATP luminescence, 48 h; Potency, µM (highest dose often 46.2 µM), for inactives: top-dose activity change, negative = growth inhibition, usual class: inhibitors; actives 15% (n = 420,000); AID 686978, 2013; note: potency is the fitted concentration of half-maximal effect; nearly all actives have a fitted effect of over 55% in size
#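 Growth of hTDP1-complemented DT40 Tdp1-knockout cells is measured by ATP luminescence after at least 48 hr compound exposure at 37 °C, with DMSO substituting for the 20 nM CPT used in the parallel screen.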
# The depositor's hits bear a star; u = inconclusive; x = not tested or not shown; [ ] = dose if it differs, or a comment. Rows were chosen to be rich in hits. Some 19% of all compounds tested hit in one or more screens of this group. Unless noted, calls come from the whole dose curve; as a rule, active = well fitted curve in the direction sought with a large enough effect; inconclusive = small, poorly fitted or top-dose-only effect, or another doubt; inactive = no such curve, though single readings can be large; an effect the other way counts as inactive or inconclusive. Unless noted, % is set by controls: 0 for no effect and ±100 for the full control effect.
SMILES,TDP1 cell CPT,IL-1B inflam inh,ELG1 repair inh,HT1080-NT tox,HT1080 IDH1KD tx,TDP1 cell noCPT
COC(=O)/C=C1/S/C(=N/NC(=O)c2ccccc2OC)NC1=O,-23%,18,u,14%,20%,u
CCOc1cc(/C=N/NC(=O)c2ccc(N(C)S(=O)(=O)c3ccccc3)cc2)ccc1OC,u,-8,-19%,-4%,-3%,21µM*
CCOc1ccc(NC(=O)CSc2oc(-c3ccc(C)cc3)nc2S(=O)(=O)c2ccc(C)cc2)cc1,7.3µM*,x,x,x,x,5.8µM*
CN(Cc1ccccc1)C(=O)c1ccc2c(c1)OCO2,4%,-6,u,-6%,2%,-6%
CCC(=O)Nc1ccc(N/C(N)=N/c2nc(C)cc(C)n2)cc1,13µM*,u,-27%,-5%,-2%,15µM*
O=C(COc1ccccc1)NCCSCc1ccccc1Cl,2%,14,u,5%,7%,-4%
CC(=O)N[C@@H]([C@@H](O)[C@H](O)[C@H](O)CO)[C@@H](O)CC(=O)C(=O)O,15%,x,x,x,x,-1%
COC(=O)c1ccc(N2CCCCC2)c(NC(=O)c2ccco2)c1,u,-2,23µM*,-8%,-1%,23µM*
COc1ccc(N2C(=O)CCSC23C(=O)N(Cc2ccc(F)cc2)c2ccccc23)cc1Cl (stereo unspecified),9.2µM*,x,x,x,x,8.2µM*
Cc1ccc2nc(-c3ccc(Cl)cc3)c(Cc3ccccn3)n2c1,18µM*,-3,x,-24%,-18%,16µM*
Cc1cc(/C=C(/C#N)c2cccc(F)c2)c(C)n1-c1cccnc1,u,-89*,u,u,-30%,u
Cc1cccc(NC(=O)C2CCN(c3nc(C)cc(C)n3)CC2)c1,u,1,-26%,-5%,-1%,u
COc1ccc(N=C2SCC(=O)N2CCc2ccc(OC)c(OC)c2)cc1,u,-11,u,-1%,2%,26µM*
COC(=O)c1c(SCC(=O)Nc2cccc(C(F)(F)F)c2)[nH]c2ccccc2c1=O,5.8µM*,x,x,x,x,5.8µM*
COc1ccc(-c2nc3ccccc3n3c(-c4cccc(C)c4)c4c(=O)n(C)c(=O)n(C)c4c23)cc1,18µM*,x,x,x,x,-73%
O=C(NC1CCCC1)C1c2ccccc2OCC(=O)N1CCCN1CCOCC1 (stereo unspecified),-23%,-20,x,21%,12%,-27%
COc1ccc(-c2ccc(CCC(=O)O)n2CC(=O)Nc2ccccc2C)cc1,-11%,-14,-2%,11%,9%,-6%
CC(C)(C)c1ccc(-c2noc(CNC(=O)c3ccco3)n2)cc1,-29%,-15,20%,-25%,-20%,u
O=C(Cn1c(=O)n(Cc2ccco2)c(=O)c2c3c(sc21)CCCCC3)c1ccccc1,15µM*,14,4%,-12%,-16%,15µM*
CCCCn1cnc2c(c(CC#N)nn2-c2ccccc2)c1=N,-4%,-11,x,0%,3%,0%
Cc1ccc2c(C(=O)N3CCN(c4ccccc4)CC3)cc(-c3cccnc3)nc2c1C,u,-64*,u,u,23µM*,13µM*
CCN(CC)S(=O)(=O)c1cccc(S(=O)(=O)c2cccc(S(=O)(=O)N(CC)CC)c2)c1,21µM*,-23,8.9µM*,0%[9.24 µM],u,18µM*
CC1=C(C(=O)N(C)C)CC(CC(=O)NCc2cccc3ccccc23)C(=O)N1Cc1ccccc1 (stereo unspecified),u,-4,x,11%,9%,u

# Bioassay records (PubChem BioAssay)
